Only a selection was taken, and hits are over-represented in it overall.
mHTT CaM bind = disrupts binding of mutant huntingtin to calmodulin; P42858; AlphaScreen His-mHTT/GST-CaM binding, luminescence; inhibition, % at 15 µM; actives 3.6% (n = 190,000);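 note: 0% = both proteins with DMSO and 100% = one protein alone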
Pf apPOL block = Pf-apPOL DNA polymerase inhibition | actives 0.25% (n = 210,000) | AID 1794808 | inhibition, % at 10 µM | Recombinant Pf-apPOL, molecular beacon fluorescence, 1.5 h
The depositor's hits bear a star. Cut-off read from the data, not from the text of the source: active = inhibition above about 50%; inactive = the rest.

What do the screens show for `COC(=O)N1CCc2ccccc2C1C(=O)N1CCN(C(=O)C2CCCO2)CC1` (stereo not drawn)?
mHTT CaM bind: -4.4; Pf apPOL block: 2.2

Results for CC(=O)N1CCc2[nH]c3ccc(C(=O)NCc4ccc(N5CCCC5)cc4)cc3c2C1 ?
mHTT CaM bind: 88.6*; Pf apPOL block: -1.6

What do the screens show for `COC(=O)[C@@H]1N2C(=O)[C@@H](NC(=O)C(C)Oc3ccccc3)[C@H]2SC1(C)C` (stereo partly drawn)?
mHTT CaM bind: 66.4*; Pf apPOL block: -6.7

What do the screens show for `Cc1ccc(C2C(C(=O)c3cccs3)=C(O)C(=O)N2CCN(C)C)cc1` (stereo not drawn)?
mHTT CaM bind: -3.1; Pf apPOL block: -5.9

Results for Cc1ccc(CN2C(=O)CCc3c(C)nc(-c4ccccc4)nc32)o1 ?
mHTT CaM bind: 89.8*; Pf apPOL block: 19.8

How did COc1ccc(C(=O)CSc2nnc(-c3ccco3)n2-c2ccccc2)cc1 do in these assays?
mHTT CaM bind: 5.6; Pf apPOL block: -1.1

What do the screens show for `COc1ccccc1N1CCN(C(=O)C2CC2)CC1`?
mHTT CaM bind: -6.0; Pf apPOL block: -1.1

What do the screens show for `COc1ccc(Cl)cc1S(=O)(=O)Nc1ccc2c(c1)NC(=O)C(C)(C)CO2`?
mHTT CaM bind: 69.4*; Pf apPOL block: -9.3

Results for S=C(NN=Cc1[nH]ncc1Br)Nc1ccccc1 ?
Pf apPOL block: -50.5

What do the screens show for `Cc1cccc(-n2ccnc2SCC(=O)Nc2ccc(F)cc2F)c1C`?
mHTT CaM bind: 25.0; Pf apPOL block: 10.0

Results for O=C(/C=C/N1CCOCC1)c1cccs1 ?
mHTT CaM bind: -7.0

What do the screens show for `O=C(NCc1cccc(F)c1)C1CCN(c2cncnc2N2CCCC2)CC1`?
mHTT CaM bind: 16.6; Pf apPOL block: -9.1

What do the screens show for `CC(=O)N1CCc2[nH]c3ccc(C(=O)NCCc4ccc(F)cc4)cc3c2C1`?
mHTT CaM bind: 52.2*; Pf apPOL block: -8.2

What do the screens show for `Cc1ccc(O)c2nc(/C=C/c3ccccc3N)ccc12`?
mHTT CaM bind: 52.7*; Pf apPOL block: -0.5

What do the screens show for `CCN(CC)c1ccc(/C=C2\N=C(c3cccc([N+](=O)[O-])c3)OC2=O)cc1`?
mHTT CaM bind: 9.0; Pf apPOL block: -12.6

What do the screens show for `COc1ccc(N2C(=O)C3CCCN3C2c2cccc(C)c2)cc1Cl` (stereo not drawn)?
mHTT CaM bind: 1.1; Pf apPOL block: -4.8

What do the screens show for `O=C(CCCc1ccccc1)NC1CCN(c2nnc3ccc(C(F)(F)F)cn23)CC1`?
mHTT CaM bind: 7.0; Pf apPOL block: -2.5

What do the screens show for `COc1cc(OC)c(NC(=O)CSC2=NC(C)(C)N=C2c2ccccc2)cc1Cl`?
mHTT CaM bind: 19.2; Pf apPOL block: 0.6

Results for O=C1NC(=Nc2ccccc2)S/C1=C/c1cc(I)ccc1O ?
mHTT CaM bind: 52.0*; Pf apPOL block: -5.5

Results for O=C1CSC(c2ccc(Br)cc2)N1Cc1ccco1 (stereo not drawn) ?
mHTT CaM bind: 1.0; Pf apPOL block: -0.6

What do the screens show for `COC(=O)C1C(=O)C2=C(CC1C)NC(C)=C(C(=O)OC(C)C)C2c1ccc(C)c([N+](=O)[O-])c1` (stereo not drawn)?
mHTT CaM bind: 23.7; Pf apPOL block: -1.3

Results for NS(=O)(=O)c1ccc(NC(=O)CN2CC(=O)Oc3ccccc32)cc1 ?
mHTT CaM bind: 97.9*; Pf apPOL block: -166.2

How did CCc1ccc(N(CC)C(=O)c2ccc3[nH]c4c(c3c2)CN(C(C)=O)CC4)cc1 do in these assays?
mHTT CaM bind: 68.3*; Pf apPOL block: -2.3

How did Cc1nc2ccc3nc(NC(=O)c4ccccc4[N+](=O)[O-])sc3c2s1 do in these assays?
mHTT CaM bind: 29.9; Pf apPOL block: 2.9

How did CC(C)C(NC(=O)c1nn(-c2ccc(F)cc2)c2ncccc12)C(C)C do in these assays?
mHTT CaM bind: -8.2; Pf apPOL block: -5.7

Results for O=C(Cn1nc2c(c1NC(=O)c1c[nH]c3ccccc13)CSC2)NCCc1ccccc1 ?
mHTT CaM bind: 92.9*; Pf apPOL block: 0.4

Results for Cc1ccc(S(=O)(=O)N2CCC(=O)N([C@H](COCc3cccc(Cl)c3)Cc3ccccc3)CC2)cc1 ?
mHTT CaM bind: 19.5; Pf apPOL block: -4.9

Results for CCOCC(=O)N1CCC(Cn2ccnc2)CC1 ?
mHTT CaM bind: -11.9; Pf apPOL block: -4.1

Results for COc1cc(OC)cc(C(=O)NCCC2CCN(C(=O)Nc3cccc(Cl)c3)CC2)c1 ?
mHTT CaM bind: 3.2; Pf apPOL block: -2.7

Results for COc1ccc(-c2nn(Cc3ccccc3F)c(=O)c3nc(C)sc23)cc1OC ?
mHTT CaM bind: 64.8*; Pf apPOL block: -8.5

What do the screens show for `CC(=O)c1ccc2[nH]c(C(=O)O)c(CCN)c2c1`?
mHTT CaM bind: 0.9; Pf apPOL block: -5.1

Results for C#CCSc1nc(C)c(N=Nc2cc(Cl)cc(Cl)c2)c(C)c1C#N ?
Pf apPOL block: 0.9

What do the screens show for `O=C(Nc1cc2cc([N+](=O)[O-])ccc2oc1=O)c1ccc(Cl)c([N+](=O)[O-])c1`?
mHTT CaM bind: 7.0; Pf apPOL block: -2.5

Source: PubChem
